In PubChem BioAssay (NCI) one finds growth inhibition data, which are given here for 10 compounds.

Experiment [1] in a line: NCI Yeast Anticancer Drug Screen. Data for the rad50 strain (AID 155).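 Further: 0% = growth of vehicle-only cultures of the same strain.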 Particulars: S. cerevisiae rad50 strain growth inhibition, stronger effect = higher value. The gist of the method:
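Genetically altered yeast (DNA repair pathway); compound treatment; growth inhibition vs vehicle ctrl.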

Experiment [2] is described as follows: NCI Yeast Anticancer Drug Screen. Data for the mec2-1 strain (AID 157). The note with it: S. cerevisiae mec2-1 strain, stronger effect = higher value. The gist of the method:
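Readout is yeast growth inhibition, normalised to vehicle-treated controls, in the mec2-1 strain exposed to compound.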

Experiment [3] can be described thus: NCI Yeast Anticancer Drug Screen. Data for the sgs1 mgt1 strain (AID 161).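 Further: 0% = growth of cultures given vehicle only.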 The note with it: S. cerevisiae sgs1 mgt1 strain, stronger effect = higher value. The gist of the method: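 Compounds are added to genetically altered yeast, and growth is compared with cultures given vehicle alone to give percent inhibition.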
Experiment [4] in a line: NCI Yeast Anticancer Drug Screen. Data for the cln2 rad14 strain (AID 165).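 Further: 0% = growth equal to vehicle treated cultures.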 The note with it: S. cerevisiae cln2 rad14 strain, stronger effect = higher value. Summed up:
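Relative to vehicle controls, growth inhibition of compound-treated cln2 rad14 yeast was recorded.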

The nature of experiment [5]: NCI Yeast Anticancer Drug Screen. Data for the bub3 strain (AID 167). The note with it: S. cerevisiae bub3 mutant strain, stronger effect = higher value. Summed up:
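Yeast carrying a defined mutation is treated with each compound, and growth is compared with that of vehicle-exposed cells to give inhibition.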

Experiment [6] in a line: NCI Yeast Anticancer Drug Screen. Data for the mlh1 rad18 strain (AID 175). The note with it: S. cerevisiae mlh1 rad18 strain growth inhibition, stronger effect = higher value. Summed up: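 Test agents were incubated with a yeast strain of defined genotype (DNA damage repair defect). Inhibition of growth was derived by comparison with vehicle-exposed cultures.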
Setting [7] is: at 5.0 µM (retest, dose inferred, filed as 0.5).
Where [8] appears, read: at 50.0 µM (retest, dose inferred, filed as 5.0).

This is part of a sample that, as a whole, favours compounds with a hit. Of some 79,000 tested, about 15% had one in any assay. Unmarked numbers belong to inactive results. The source made the active and inactive calls. No stated cut-off is given here; in the data, active means growth inhibition above about 70%; inactive means the rest.

As for `CC(C)c1ccc(N2C(=O)C=CC2=O)cc1`, the growth inhibition was 98% (active) in experiment [1] (setting [7]); 97% (active) in experiment [1] (setting [8]); 99.7% (active) in experiment [1] (at 50.0 µM); 98% (active) in experiment [2] (setting [7]); 99% (active) in experiment [2] (setting [8]); 99.7% (active) in experiment [2] (at 50.0 µM). Also, the growth inhibition in experiment [3] (setting [7]) is 95% (active); in experiment [3] (setting [8]) it was 98% (active); in experiment [3] (at 50.0 µM), 99.5% (active); in experiment [4] (setting [7]), 91% (active); in experiment [4] (setting [8]), 99% (active); in experiment [4] (at 50.0 µM), 99.5% (active). The growth inhibition was 98% (active) in experiment [5] (setting [7]); 98% (active) in experiment [5] (setting [8]); 99.5% (active) in experiment [5] (at 50.0 µM); 95% (active) in experiment [6] (setting [7]); 98% (active) in experiment [6] (setting [8]); 99.2% (active) in experiment [6] (at 50.0 µM).
Take `O=C(N/N=C/c1cc(Cl)cc(Cl)c1O)c1ccccc1`: the growth inhibition is 39% in experiment [1] (setting [7]); 22% in experiment [1] (setting [8]); 69.9% in experiment [1] (at 50.0 µM); 41% in experiment [2] (setting [7]); 36% in experiment [2] (setting [8]); 57.5% in experiment [2] (at 50.0 µM). Further, the growth inhibition in experiment [3] (setting [7]) was 55%; in experiment [3] (setting [8]), 48%; in experiment [3] (at 50.0 µM), 69.6%; in experiment [5] (setting [7]), 46%; in experiment [5] (setting [8]), 30%; in experiment [5] (at 50.0 µM), 71.6% (active). In addition, the growth inhibition in experiment [6] (setting [7]) is 45%; in experiment [6] (setting [8]), 40%; in experiment [6] (at 50.0 µM), 69.8%.
Regarding `COc1ccc2ccccc2c1-c1c(O)ccc2ccccc12`, the growth inhibition was 0% in experiment [1] (setting [7]); 80% (active) in experiment [1] (setting [8]); 93.5% (active) in experiment [1] (at 50.0 µM); -5% in experiment [2] (setting [7]); 71% (active) in experiment [2] (setting [8]); 95.8% (active) in experiment [2] (at 50.0 µM). The growth inhibition is -2% in experiment [3] (setting [7]); 63% in experiment [3] (setting [8]); 97.2% (active) in experiment [3] (at 50.0 µM); -5% in experiment [4] (setting [7]); 72% (active) in experiment [4] (setting [8]); 93.3% (active) in experiment [4] (at 50.0 µM). For the same compound, the growth inhibition in experiment [6] (setting [7]) was -8%; in experiment [6] (setting [8]), 78% (active); in experiment [6] (at 50.0 µM), 96% (active).
For `CCC(C(c1ccc(Cl)cc1)c1ccc(Cl)c(Cl)c1)[N+](=O)[O-]` (centres undefined), the growth inhibition in experiment [1] (setting [7]) was 4%; in experiment [1] (setting [8]), 12%; in experiment [1] (at 50.0 µM), 8.3%; in experiment [2] (setting [7]) it was 0%; in experiment [2] (setting [8]), 17%; in experiment [2] (at 50.0 µM), -4.05%. For the same compound, the growth inhibition in experiment [3] (setting [7]) was 4%; in experiment [3] (setting [8]), 12%; in experiment [3] (at 50.0 µM), 14.1%; in experiment [4] (setting [7]), 4%; in experiment [4] (setting [8]), 30%; in experiment [4] (at 50.0 µM), 34%. The growth inhibition in experiment [6] (setting [7]) is 1%; in experiment [6] (setting [8]), 32%; in experiment [6] (at 50.0 µM), 5.3%.
Turning to `Cc1ccc(NCCN(C)C)c2c(=O)c3ccc(O)cc3sc12`, the growth inhibition in experiment [1] (setting [7]) was 56%; in experiment [1] (setting [8]), 96% (active); in experiment [1] (at 50.0 µM) it was 98.5% (active); in experiment [2] (setting [7]), -3%; in experiment [2] (setting [8]), 82% (active); in experiment [2] (at 50.0 µM) it was 98.9% (active). The growth inhibition in experiment [3] (setting [7]) is -1%; in experiment [3] (setting [8]) it was 88% (active); in experiment [3] (at 50.0 µM), 93% (active); in experiment [4] (setting [7]), -3%; in experiment [4] (setting [8]), 85% (active); in experiment [4] (at 50.0 µM) it was 63.5%. The growth inhibition is 5% in experiment [6] (setting [7]), 94% (active) in experiment [6] (setting [8]) and 99.2% (active) in experiment [6] (at 50.0 µM).
Turning to `CCC(C)(O)Cc1cnccn1` (centres undefined), the growth inhibition in experiment [1] (setting [7]) is 3%; in experiment [1] (setting [8]), 1%; in experiment [1] (at 50.0 µM) it was 1.75%; in experiment [2] (setting [7]), 0%; in experiment [2] (setting [8]) it was 1%; in experiment [2] (at 50.0 µM) it was -2.7%. Moreover, the growth inhibition in experiment [3] (setting [7]) was 2%; in experiment [3] (setting [8]), -3%; in experiment [3] (at 50.0 µM), 7.25%; in experiment [4] (setting [7]), -1%; in experiment [4] (setting [8]), -2%; in experiment [4] (at 50.0 µM) it was 14.8%. For the same compound, the results for the growth inhibition in experiment [6] (setting [7]), in experiment [6] (setting [8]) and in experiment [6] (at 50.0 µM) were -10%, 2% and 9.25%, respectively.
Take `O=C(Cc1nc2ccccc2s1)Nc1cccc(C(F)(F)F)c1`: the growth inhibition was 41% in experiment [1] (setting [7]); 98% (active) in experiment [1] (setting [8]); 92.2% (active) in experiment [1] (at 50.0 µM); 39% in experiment [2] (setting [7]); 100% (active) in experiment [2] (setting [8]); 93.7% (active) in experiment [2] (at 50.0 µM). Moreover, the growth inhibition in experiment [3] (setting [7]) was 54%; in experiment [3] (setting [8]), 99% (active); in experiment [3] (at 50.0 µM), 94.7% (active); in experiment [5] (setting [7]) it was 35%; in experiment [5] (setting [8]), 99% (active); in experiment [5] (at 50.0 µM) it was 92.4% (active). The growth inhibition in experiment [6] (setting [7]) was 64%; in experiment [6] (setting [8]) it was 99% (active); in experiment [6] (at 50.0 µM), 93% (active).
For the compound `C=COCCN1CCN(CCCN2c3ccccc3Sc3ccc(C(F)(F)F)cc32)CC1`, the growth inhibition in experiment [1] (setting [7]) was -4%; in experiment [1] (setting [8]) it was 99% (active); in experiment [1] (at 50.0 µM), 99.5% (active); in experiment [2] (setting [7]) it was -4%; in experiment [2] (setting [8]), 99% (active); in experiment [2] (at 50.0 µM), 99% (active). In addition, the growth inhibition in experiment [3] (setting [7]) was -1%; in experiment [3] (setting [8]), 99% (active); in experiment [3] (at 50.0 µM), 99.7% (active); in experiment [4] (setting [7]) it was -2%; in experiment [4] (setting [8]), 99% (active); in experiment [4] (at 50.0 µM), 98.7% (active). Besides, the growth inhibition was 1% in experiment [5] (setting [7]); 99% (active) in experiment [5] (setting [8]); 98.5% (active) in experiment [5] (at 50.0 µM); 1% in experiment [6] (setting [7]); 99% (active) in experiment [6] (setting [8]); 99.3% (active) in experiment [6] (at 50.0 µM).
Consider `COc1ccc(/C=C/Cc2cc3c(cc2O)OCO3)cc1`, for which the growth inhibition in experiment [1] (setting [7]) was -15%; in experiment [1] (setting [8]), 13%; in experiment [1] (at 50.0 µM), -4.05%; in experiment [2] (setting [7]), -2%; in experiment [2] (setting [8]), -10%; in experiment [2] (at 50.0 µM) it was -9.7%. For the same compound, the growth inhibition in experiment [3] (setting [7]) was 12%; in experiment [3] (setting [8]) it was 5%; in experiment [3] (at 50.0 µM), 13.1%; in experiment [4] (setting [7]), 3%; in experiment [4] (setting [8]) it was -2%; in experiment [4] (at 50.0 µM), 25.8%. The growth inhibition in experiment [5] (setting [7]) was -2%; in experiment [5] (setting [8]), 14%; in experiment [5] (at 50.0 µM) it was 17.2%; in experiment [6] (setting [7]), -6%; in experiment [6] (setting [8]), 1%; in experiment [6] (at 50.0 µM) it was 0.85%.
Turning to `O=[N+]([O-])c1ccc(/C=N/O)s1`, the growth inhibition in experiment [1] (setting [7]) was -11%; in experiment [1] (setting [8]), 99% (active); in experiment [1] (at 50.0 µM) it was 99.5% (active); in experiment [2] (setting [7]), 3%; in experiment [2] (setting [8]), 100% (active); in experiment [2] (at 50.0 µM), 99.7% (active). Further, the growth inhibition in experiment [3] (setting [7]) is -7%; in experiment [3] (setting [8]) it was 99% (active); in experiment [3] (at 50.0 µM) it was 97.7% (active); in experiment [5] (setting [7]), -17%; in experiment [5] (setting [8]), 99% (active); in experiment [5] (at 50.0 µM), 99.7% (active). Moreover, the growth inhibition in experiment [6] (setting [7]) is 12%; in experiment [6] (setting [8]), 99% (active); in experiment [6] (at 50.0 µM), 99.3% (active).
